High-throughput results (PubChem)
IP6K1 inh: Primary qHTS assay for small molecule inhibitors of Inositol hexaphosphate kinase 1 (IP6K1); Inositol hexakisphosphate kinase 1 (Homo sapiens), Q92551; IP6K1 kinase, ADP-Glo luminescence, 2 h; stronger effect = lower value; activity change, % (series mostly up to about 58 µM); 140,000 tested, 0.81% active; AID 1645851, 2021; in the data active means activity change below about -25%; further: on the % scale 0 is the no-effect control and ±100 the full control effect
Target sequence (Q92551 whole entry, looked up): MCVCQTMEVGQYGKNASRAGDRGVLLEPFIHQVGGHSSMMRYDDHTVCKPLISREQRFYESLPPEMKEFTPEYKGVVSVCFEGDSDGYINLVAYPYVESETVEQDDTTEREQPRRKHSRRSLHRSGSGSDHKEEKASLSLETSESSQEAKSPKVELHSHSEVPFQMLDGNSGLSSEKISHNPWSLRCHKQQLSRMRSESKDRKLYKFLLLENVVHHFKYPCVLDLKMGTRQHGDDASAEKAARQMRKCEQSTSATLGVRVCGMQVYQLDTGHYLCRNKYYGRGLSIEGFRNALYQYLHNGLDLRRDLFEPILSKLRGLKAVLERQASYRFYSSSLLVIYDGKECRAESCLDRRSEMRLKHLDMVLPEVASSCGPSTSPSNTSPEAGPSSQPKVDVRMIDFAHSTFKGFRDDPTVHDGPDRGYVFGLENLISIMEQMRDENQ
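ADP-Glo luminescence measures ADP made by human IP6K1 during a 2 h RT reaction with ATP/IP6 (mix at 1.3 mM/130 uM); top library doses 57.5 and 19.1 uM final.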
SNCA viab count: GF-AFC viability counterscreen for inhibitors of alpha-synuclein gene (SNCA) expression | HEK-293-SNCA-luc viability, GF-AFC fluorescence, 24 h | Potency, µM (doses to about 57.1 µM), without a hit: at the highest dose activity change, negative = cytotoxicity, usual class: cytotoxic | AID 1671193, 2021 | 150,000 tested, 0.12% active;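 further: potency means the concentration at half of the fitted maximal effect; 0% = DMSO-treated cells and -100% = medium-only wells without cells; nearly all actives have a fitted effect of over 30% in size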
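HEK-293-SNCA-luc cells (1500/well) plated 24 h, then exposed 24 h to a dilution series; GF-AFC added 30 min at 37C, fluorescence 405/540 nm; normalised to medium-only and DMSO wells, Hill fit.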
KDM5B inh: Primary screen for KDM5B Histone Demethylases FDH-coupled qHTS. Lysine-specific demethylase 5B (Homo sapiens), Q9UGL1. KDM5B demethylase, FDH-coupled NADH fluorescence (FDH is formaldehyde dehydrogenase). Potency, µM (series often up to 57.7 µM), actives largely listed as inhibitors. 220,000 tested, 2.6% active; further: potency means the concentration at half of the fitted maximal effect; 0% is about no effect; nearly all actives have a fitted effect of over 70% in size
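Measured: NADH fluorescence change, 30 min, RT. System: KDM5BΔAP 200 nM final, H3K4me3 peptide, α-KG, Fe(II), ascorbate, NAD⁺ plus FDH, pH 7.5 HEPES. Compounds: titrated, 10 min pre-incubation with enzyme.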
SNCA expr inh: Primary qHTS assay for inhibitors of alpha-synuclein gene (SNCA) expression | HEK-293 SNCA-luciferase knock-in, luminescence, 24 h | 140,000 tested, 0.17% active | Potency, µM (titrated, usually from 57.2 µM), for inactives: at the top dose activity change, negative = inhibition, hits mostly inhibitors | AID 1671194, 2021;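 further: potency means the concentration at half of the fitted maximal effect; plate controls were DMSO cells for no effect and cell-free wells for full effect; nearly all actives have a fitted effect of over 45% in size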
Active calls of the source: *; i = inactive; ? = inconclusive; · = no result given; [ ] = dose if it differs, or a comment. In the library only some 2.8% were active in any assay of this set; here they are far more common. Unless noted, the call rests on the fitted dose curve; in most records, active means well fitted curve in the direction sought with a large enough effect; inconclusive means small, poorly fitted or top-dose-only effect, or another doubt; inactive means no such curve, though single readings can be large; an effect the other way counts as inactive or inconclusive.

SMILES | IP6K1 inh | SNCA viab count | KDM5B inh | SNCA expr inh
Fc1ccc(N/N=C/c2cccc(Cl)c2Cl)c(F)c1 | · | · | i | ·
O=C1NC2(CCCN(Cc3ccc(F)cc3)C2)COc2ccccc21 (centres undefined) | 38 | 0% | 25µM* | 2%
O=C(NCCc1ccc(F)cc1)C1CCCN1Cc1ccc(-c2cncnc2)cc1 (centres undefined) | -7 | -11% | · | ?
COc1ccc(CN2CCNc3cnc(Nc4ccccc4)cc3C2)cn1 | -18 | -9%[87.6 µM] | 35µM* | -5%[87.6 µM]
COc1cccc(-c2cc3c(=O)n(CCNC(=O)c4ccc(C)cc4)ccn3n2)c1 | -13 | -6% | 18µM* | 3%
N#Cc1ccc(CN2C[C@@H]3C[C@H]2C(=O)N(Cc2ccccc2)c2ccccc2O3)cc1 | -18 | -19%[87.6 µM] | 28µM* | -29%[87.6 µM]
Cc1nc(CC2CCN(c3nccc(-c4cccnc4)n3)CC2)no1 | -7 | -3% | 22µM* | 1%
Cc1cccc(NC(=O)CN2C(=O)C(c3ccccc3)=NC23CCCC3)c1C | 11 | -17%[12.5 µM] | i | 16µM*
Cc1c(C(=O)NC(C)c2ccc(F)c(F)c2)[nH]c2c1C(=O)CC(C)(C)C2 (centres undefined) | · | · | i | ·
Cc1ccc(C)c([S+](=O)([O-])c2nnn3c2nc(N2CCC(F)CC2)c2ccccc23)c1 | 5 | -6% | 79µM* | -27%
CN(C)C[C@@H]1CN(c2ccccn2)C[C@H]1NC(=O)c1cccc(C#N)c1 | -2 | -16% | ? | -21%
O=[S+]([O-])(Cc1ccccc1)N1C[C@@H](CO)[C@@H]2Oc3ccc(Cl)cc3[C@@H]21 | 11 | · | · | ·
CCOc1cc(-c2nc(C3CC(=O)N(c4ccc(F)c(Cl)c4)C3)no2)cc(OCC)c1OCC (centres undefined) | 2 | -5% | ? | 15%
Cn1c(=O)[nH]c(=O)c2c1nc(N1CCCCCC1)n2CCc1ccccc1 | · | · | i | ·
O=C1NCC(c2ccc(Cl)cc2)Cc2[nH]c(-c3ccc(O)cc3)nc21 (centres undefined) | 1 | ? | 25µM* | -11%
CO[C@H]1C[C@@H](O)C12CCN(C(=O)CCc1ccc(-c3cccs3)o1)CC2 | -12 | ? | 14µM* | -33%
COc1ccc(-c2ncc3c(n2)OCCN(c2ccccc2)C3=O)cc1F | 16 | -3%[87.6 µM] | 28µM* | -19%[87.6 µM]
OC[C@@H]1O[C@H](CNC2CCOCC2)[C@H](N2CCN(c3ccccn3)CC2)[C@@H]1O | 0 | 3% | ? | 9%
CCOC(=O)C(Cc1cccc(N2CCN(C(=O)c3ccccc3C(F)(F)F)CC2)c1)OC (centres undefined) | 9 | · | · | ·
Cn1nc(C2CCNC2)c2c(C(=O)N3CCC(F)CC3)cc(C3CC3)nc21 (centres undefined) | 6 | -8% | 79µM* | -2%
Brc1ccc(-c2noc(-c3ccc4c(c3)OCO4)n2)o1 | · | · | i | ·
COc1ncccc1-c1cc2[nH]ccc2c(C(=O)NCc2c(C)cc(C)[nH]c2=O)n1 | -2 | ? | i | -4%[87.6 µM]
CC(=O)N1CCN(C(=O)C2CCCN(c3nc4ncccc4o3)C2)CC1 (centres undefined) | -8 | -7%[87.6 µM] | ? | 10%[87.6 µM]
COCCNC[C@@H]1C=C(C)[C@H](Cc2nnc(-c3ccc(OC)cc3)o2)C[C@H]1C(C)C | 22 | 32µM* | i | ?
Cc1ccc(C)c(C(=O)NCCn2ccn3nc(-c4cc(C)ccc4C)cc3c2=O)c1 | 0 | -16% | 32µM* | ?
COc1cccc(C(=O)NCc2nnc3c(-c4nc(C)no4)cccn23)c1 | 8 | -11% | 28µM* | -10%
Cn1ncc2c(C(=O)NC3CC3)cc(-c3ccccc3F)nc21 | -9 | · | · | ·
COc1ccc(-c2cc3c(=O)n(CCNC(=O)Cc4cccs4)ccn3n2)cc1 | 4 | -8% | ? | 5%
CN(C)c1ncc2c(n1)C(C)(C(=O)Nc1ccc(Cl)cc1)CCC2 (centres undefined) | -12 | 8%[87.6 µM] | 35µM* | -2%[87.6 µM]
